An excerpt weighted towards active compounds, which were near 2.8% of everything screened.
TGFb SMAD3 inh – blocks TGF-b signaling; HepG2 CAGA-GFP TGF-b/SMAD3 reporter, GFP fluorescence, 18 h; TGF-beta stimulated, 500 pg/mL final; Potency, µM (doses to about 46.1 µM), for the others: at the top dose activity, negative = inhibition, actives largely listed as inhibitors; 410,000 tested, 1.2% active; note: % is set by controls: 0 for no effect and ±100 for the full control effect; nearly all actives have a fitted effect of over 65% in size
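Per well, imaged GFP fluorescence of HEPG2 CAGA-GFP cells gives the signal; cells get compound, then TGF-beta (500 pg/mL final), 18 h at 37 degrees C; %Activity versus -TGF-beta and +DMSO controls.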
HepG2 tox – kills HepG2 cells in TGF-b inhibitor counter-screen; AID 588856; Potency, µM (series often up to 46.1 µM), for inactives: at the top dose activity change, negative = cytotoxicity, hits mostly cytotoxic; 410,000 tested, 0.76% active; HepG2 CAGA-GFP viability, ATP luminescence, 18 h
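CellTiter-Glo luminescence gave cytotoxicity after 18 hours at 37 degrees C. The cells were HepG2 CAGA-GFP in 1% FBS DMEM, stimulated with 500 pg/mL TGF-beta after compound addition. %Activity was normalised to no-cell wells (complete cell-killing) and DMSO (no toxicity), and curves were fitted and classified.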
HttQ103 aggreg – reduces HttQ103-GFP aggregates in PC12 cells. 220,000 tested, 1.1% active. Potency, µM (titrated, usually from 46.1 µM), for inactives: at the highest dose activity change, negative = inhibition, hits mostly inhibitors. PC12 HttQ103-GFP aggregates, Acumen cytometry, 40 h; note: % is set by controls: 0 for no effect and ±100 for the full control effect; nearly all actives have a fitted effect of over 60% in size
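Quantitative HTS on tebufenozide-induced (100 nM) PC12 cells stably expressing polyQ103 Huntingtin exon 1–GFP. Reduction of bright GFP aggregates, detected by laser scanning cytometry after lysis, identified actives across the titration.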
ATXN viability – reduces viability in counter-screen for ATXN expression inhibitors | Potency, µM (doses to about 56.7 µM), hits mostly cytotoxic | S2 cells (HEK-293 line with an ATXN2-luciferase reporter) viability, CellTiter-Fluor protease fluorescence, 24 h | AID 651635 | 400,000 tested, 0.49% active; note: nearly all actives have a fitted effect of over 40% in size
HTT cytoprotect – Huntington cell model cytoprotection by ATP luminescence; PC12 HTT-Q103 induced, cytoprotection, ATP luminescence, 40 h; Potency, µM (top dose mostly 56.4 µM), for the others: cytoprotection (ATP increase), actives largely listed as activators; 230,000 tested, 0.14% active; AID 1471; note: % of control where 0% means no effect; nearly all actives have a fitted effect of over 45% in size
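Compounds were screened for protection of PC12 cells against cell death after tebufenozide induction (100 nM final) of mutant Huntingtin exon 1 (Q103) fused to GFP.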
ATXN2 expr inh – inhibitors of ATXN2 expression. AID 1745845. HEK-293 ATXN2-luciferase reporter, luminescence, 24 h. Potency, µM (titrated, usually from 57 µM), for inactives: top-dose activity change, negative = inhibition, hits mostly inhibitors. 360,000 tested, 0.72% active; note: % is set by controls: 0 for no effect and ±100 for the full control effect; nearly all actives have a fitted effect of over 55% in size
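ATXN2-luciferase reporter cells (luciferase flanked by upstream and downstream ATXN2 gene portions) were treated 24 h at 37 °C with compounds at up to 57 uM. SteadyGlo luminescence gave expression; GF-AFC fluorescence gave viability.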
Numbers without * were called inactive; i = inactive; u = inconclusive; x = not tested or not shown; ! = not confirmed by another sample; [ ] = remark or other dose. Calls come from the whole dose curve; as a rule, active = well fitted curve in the direction sought with a large enough effect; inconclusive = small, poorly fitted or top-dose-only effect, or another doubt; inactive = no such curve, though single readings can be large; an effect the other way counts as inactive or inconclusive. Potency is the fitted concentration of half-maximal effect.

SMILES	TGFb SMAD3 inh	HepG2 tox	HttQ103 aggreg	ATXN viability	HTT cytoprotect	ATXN2 expr inh
COc1cc2c3cc1Oc1cc(ccc1O)C[C@@H]1c4c(cc(OC)c(O)c4Oc4ccc(cc4)C[C@H]3N(C)CC2)CCN1C	0.8%	-5.4%	u	3.98µM*	x	u
CCOc1ccc(-c2c(C)n(-c3ccc(OCC)cc3)c3[n+]2CCCCC3)cc1	1µM*	-17.7%	u	i	-55.9%[10 µM]	u
COc1cc2c3cc1Oc1c(OC)c(OC)cc4c1[C@H](Cc1ccc(cc1)Oc1cc(ccc1O)C[C@H]3N(C)CC2)N(C)CC4	u	-51.4%	x	14.1µM*	x	-11.1%
COc1ccc2cc1Oc1ccc(cc1)C[C@H]1c3cc(c(OC)cc3CCN1C)Oc1c(OC)c(OC)cc3c1[C@H](C2)N(C)CC3	u	-60.2%	-24.0%[9.22 µM]	25.1µM*	-147.0%	u
Cc1ccccc1-n1c(O)c(/C=C2/C(c3ccccc3)=Nc3ccccc32)c(=O)[nH]c1=O	25.1µM*	-42.0%	-4.7%	i	-37.5%[1.9 µM]	13.2%
CCN(CC)C1=NC(=[N+](CC)CC)c2ccccc21	-11.9%	-19.3%	2.82µM*	i	-50.4%	-36.1%
COC(=O)C1=C(c2cccc(OCc3ccccc3)c2)C[C@@H]2CC[C@H]1N2C(=O)NC1CCN(Cc2ccccc2)CC1	u	12.6µM*	x	x	x	u
CC(C)C[C@H]1C(=O)N2CCC[C@@H]2[C@]2(O)O[C@](NC(=O)[C@H]3C=C4c5cccc6[nH]cc(c56)C[C@H]4N(C)C3)(C(C)C)C(=O)N12	x	x	x	x	0.1%	x
CC(C)(O)[C@H]1[C@H]2OC(=O)[C@@H]1[C@]1(O)C[C@H]3O[C@]34C(=O)O[C@H]2[C@]14C (tested in a mixture with another compound)	x	x	x	x	10.6%[1.9 µM]	x
CNc1ccc2oc(C[C@@H]3O[C@@]4(CC[C@H]3C)O[C@@H]([C@@H](C)C(=O)c3ccc[nH]3)[C@@H](C)C[C@H]4C)nc2c1C(=O)O	x	x	x	x	-65.2%[1.9 µM]	x
C[C@]12CC[C@H]3[C@@H](CCC4=CC(=O)CC[C@@H]43)[C@@H]1CC[C@@H]2OC(=O)CCC1CCCCC1	x	x	x	i	x	u
COc1ccccc1OCC#CCN1CCCCCC1	-1.3%	-6.0%	u	i	5.62µM*	-20.6%
O=P1(Oc2ccccc2)CC=CC(COC(c2ccccc2)(c2ccccc2)c2ccccc2)O1 (stereo unspecified)	15.8µM*	-19.3%	x	x	x	x
COc1cccc(C(c2nnnn2-c2ccc3c(c2)OCCO3)N2CCC(n3c(=O)[nH]c4ccccc43)CC2)c1OC (stereo unspecified)	u	12.6µM*	x	i	x	15.8µM*
c1ccc2c(c1)[nH]c1cnccc12	-1.7%	-11.1%	-18.1%	i	x	-7.0%
COC(=O)[C@H](N)CCCN=C(N)N[N+](=O)[O-]	x	x	x	x	8.2%[1.9 µM]	x
C#CCOCCOCCOCCNc1nc(N2CCN(C(=O)CCCCCCCCCCNC(=O)[C@H]([C@@H](C)CC)n3cc(CCCCN=C(N)N)nn3)CC2)nc(N2CCN(C(=O)CCCCCCCCCCNC(=O)[C@H](CO)n3cc(CCCCCN)nn3)CC2)n1	u	-88.3%	x	15.8µM*	x	28.2µM*
COc1ccc2c3c1O[C@H]1[C@@H](O)C=C[C@H]4[C@@H](C2)N(C)CC[C@@]341	x	x	x	14.1µM*	x	u
O=C1C2CC=CCC2C(=O)N1SC(Cl)(Cl)Cl (stereo unspecified)	x	x	14.1µM*	x	-99.3%	x
CNCCCc1ccccc1	13.5%	-17.8%	-3.0%	i	-43.5%	-5.2%
OC(c1ccc(Cl)cc1)(c1ccc(Cl)cc1)C(Cl)(Cl)Cl	x	x	x	x	-2.1%	x
Cc1c2ccncc2c(C)c2c1[nH]c1ccccc12	u	12.6µM*	-10.5%	u	-81.9%[40.3 µM]	14.1µM*
COC1=C(C)C(=O)c2c(c(COC(N)=O)c3n2C[C@@H]2[C@@H]3N2C)C1=O (stereo partly specified)	4.47µM*	7.08µM*	x	x	-92.7%[10 µM]	x
C[C@]12CCC3C(CC[C@H]4C[C@H](O)CC[C@]34C)C1C[C@@H](O)[C@@H]2O (stereo partly specified)	-4.0%	-7.9%	x	i	x	0.5%
C[C@]12CCC3C(CC[C@H]4C[C@H](O)CC[C@]34C)C1C[C@@H](O)[C@H]2O (stereo partly specified)	-5.7%	14.1µM*	x	i	x	-15.8%
SMILES	TGFb SMAD3 inh	HepG2 tox	HttQ103 aggreg	ATXN viability	HTT cytoprotect	ATXN2 expr inh
CO[C@H]1[C@H](O)[C@H](O[C@@H]2[C@H](Oc3cccc4c(O)c5c(=O)oc6ccc(C)c7c(=O)oc(c34)c5c67)O[C@@H](C)[C@H](O)[C@H]2O)O[C@@H](C)[C@@H]1O	x	x	x	x	-7.9%[10 µM]	x
CCCCC[C@H]1CCCCC[C@@H](O)C[C@@H](O)[C@@H](O)/C=C/C(=O)O1	x	x	x	i	x	2.2%
Cc1cccc(C2=NCC(=O)N(CC(=O)NCc3ccco3)c3sc4c(c32)CCCC4)c1	-18.4%	-22.6%	11.2µM*	u	-4.1%	u
C[C@H]1CCCC=CC2C[C@H](O)C[C@@H]2[C@H](O)C=CC(=O)O1 (stereo partly specified)	0.126µM*	-43.1%	x	x	x	u
Cc1ccc(-n2c(O)c(/C=C3/C(c4ccccc4)=Nc4ccccc43)c(=O)[nH]c2=O)cc1	u	-30.0%	11.2µM*	i	-53.4%[10 µM]	16.8%
OCCN1CCN(CCCN2c3ccccc3Sc3ccc(C(F)(F)F)cc32)CC1	u	-65.8%	-28.1%	u	-381.0%	28.2µM*!
O=P1(Oc2ccccc2)C[C@@H](O)[C@@H](O)[C@H](COCc2ccccc2)O1 (stereo partly specified)	4.9%	3.3%	6.6%[9.22 µM]	i	14.3%[10 µM]	3.5%
CCCCN(Cc1ccccc1)C1CCN(CCc2ccccc2)CC1	u	-85.0%	1.8%	u	-19.1%[10 µM]	0.0%
CN[C@@]1(c2ccccc2Cl)CCCCC1=O	x	x	x	i	x	x
CC(N[C@H]1C[C@H]1c1ccccc1)c1ccc2c(c1)OCCO2 (stereo partly specified)	x	x	x	x	x	9.1%
COC(=O)C1=C(c2ccc(F)cc2OCc2ccccc2)C[C@@H]2CC[C@H]1N2C(=O)NC1CCN(Cc2ccccc2)CC1	u	-32.1%	x	14.1µM*	x	u
FC(F)(F)c1ccc2c(c1)N(CCCN1CCN(CCCl)CC1)c1ccccc1S2	u	-76.3%	4.5%	u	-0.6%	u

Screening results: PubChem, National Center for Advancing Translational Sciences (NCATS)
